Laboratory results reported in PubChem BioAssay AID1159580 (chemical genetic matrix, 2015).
“And” between values parts separate entries of the source, which are not always exact repeats. Equal entries are not always repeated. Screen size: about 5,500 compounds; about 2,000 (36%) were called active. Another 18% or so got no clear call; they are omitted. Rule as the data show it: active = normalized growth mostly below about 0.91 (no sharp cut-off); inconclusive = no clear call, values can overlap the other calls; inactive = mostly above about 0.92. The list shows a part of the results.

Assay: chemical genetic growth profiling, strain panel (AID 1159580);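 also: tested at 20 µM; growth read once vehicle control cultures reached saturation at 30 °C; 1 = growth at the plate median or of vehicle wells; lower values mean less growth of the strain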
Settings: growth OD

Measured: normalized growth

COc1ccc(CN(CCN(C)C)c2ccccn2)cc1
inactive: S. cerevisiae deletion strains, locus YJR066W, strain TOR1, active compounds read low 0.997 | S. cerevisiae deletion strains, locus YJR075W, strain HOC1, active compounds read low 0.979 | S. cerevisiae deletion strains, locus YKL009W, strain mrt4, active compounds read low 0.954 | S. cerevisiae deletion strains, locus YKL068W, active compounds read low 0.992 | S. cerevisiae deletion strains, locus YKL085W, strain MDH1 (second series), active compounds read low 0.978 | S. cerevisiae deletion strains, locus YKL085W, strain MDH1, active compounds read low 0.978 | S. cerevisiae deletion strains, locus YKL160W, strain elf1, active compounds read low 1.04 | S. cerevisiae deletion strains, locus YKL190W, strain CNB1, active compounds read low 0.996 | S. cerevisiae deletion strains, locus YKR001C, strain vps1, active compounds read low 0.994 | S. cerevisiae deletion strains, locus YKR026C, strain gcn3, active compounds read low 1.01 | S. cerevisiae deletion strains, locus YKR091W, strain srl3, active compounds read low 1 | S. cerevisiae deletion strains, locus YLL001W, strain dnm1, active compounds read low 1.01 | S. cerevisiae deletion strains, locus YLL026W, active compounds read low 1.02 | S. cerevisiae deletion strains, locus YLL041C, strain sdh2, active compounds read low 1.01 | S. cerevisiae deletion strains, locus YLR027C, strain aat2, active compounds read low 1.02 | S. cerevisiae deletion strains, locus YLR039C, strain RIC1, active compounds read low 0.996 | S. cerevisiae deletion strains, locus YLR058C, strain SHM2, active compounds read low 0.997 | S. cerevisiae deletion strains, locus YLR102C, strain apc9, active compounds read low 0.996 | S. cerevisiae deletion strains, locus YLR113W, strain HOG1, active compounds read low 1.01 | S. cerevisiae deletion strains, locus YLR221C, strain rsa3, active compounds read low 1.01 | S. cerevisiae deletion strains, locus YLR258W, strain gsy2, active compounds read low 1.03 | S. cerevisiae deletion strains, locus YLR262C, strain YPT6 (second series), active compounds read low 1.01 | S. cerevisiae deletion strains, locus YLR262C, strain YPT6, active compounds read low 0.992 | S. cerevisiae deletion strains, locus YLR268W, strain sec22, active compounds read low 0.963 | S. cerevisiae deletion strains, locus YLR320W, strain mms22, active compounds read low 1.02 | S. cerevisiae deletion strains, locus YLR330W, strain CHS5, active compounds read low 0.98 | S. cerevisiae deletion strains, locus YLR342W, strain FKS1 (second series), active compounds read low 0.995 | S. cerevisiae deletion strains, locus YLR342W, strain FKS1, active compounds read low 1.03 | S. cerevisiae deletion strains, locus YLR357W, strain rsc2, active compounds read low 1.03 | S. cerevisiae deletion strains, locus YLR370C, strain arc18, active compounds read low 1.02 | S. cerevisiae deletion strains, locus YLR371W, strain rom2, active compounds read low 0.972 | S. cerevisiae deletion strains, locus YLR384C, strain iki3, active compounds read low 1.02 | S. cerevisiae deletion strains, locus YLR418C, strain cdc73, active compounds read low 1 | S. cerevisiae deletion strains, locus YML016C, strain PPZ1, active compounds read low 0.997 | S. cerevisiae deletion strains, locus YML032C, strain rad52, active compounds read low 0.979 | S. cerevisiae deletion strains, locus YML120C, strain ndi1, active compounds read low 1.02 | S. cerevisiae deletion strains, locus YML124C, strain tub3, active compounds read low 0.991 | S. cerevisiae deletion strains, locus YMR058W, strain fet3, active compounds read low 1 | S. cerevisiae deletion strains, locus YMR078C, strain ctf18, active compounds read low 0.992 | S. cerevisiae deletion strains, locus YMR125W, strain sto1, active compounds read low 1.02 | S. cerevisiae deletion strains, locus YMR129W, active compounds read low 1.01 | S. cerevisiae deletion strains, locus YMR205C, strain PFK2, active compounds read low 1.02 | S. cerevisiae deletion strains, locus YMR223W, strain ubp8, active compounds read low 1.02 | S. cerevisiae deletion strains, locus YMR231W, strain pep5, active compounds read low 1.02 | S. cerevisiae deletion strains, locus YMR307W, strain GAS1, active compounds read low 1.01 | S. cerevisiae deletion strains, locus YNL067W, strain RPL9B, active compounds read low 0.996 | S. cerevisiae deletion strains, locus YNL071W, strain lat1, active compounds read low 1.02 | S. cerevisiae deletion strains, locus YNL128W, strain TEP1, active compounds read low 0.967 | S. cerevisiae deletion strains, locus YNL175C, strain NOP13, active compounds read low 1.01 | S. cerevisiae deletion strains, locus YNL183C, strain NPR1, active compounds read low 0.991 | S. cerevisiae deletion strains, locus YNL197C, strain WHI3, active compounds read low 0.966 | S. cerevisiae deletion strains, locus YNL209W, strain ssb2, active compounds read low 1.04 | S. cerevisiae deletion strains, locus YNL224C, strain SQS1, active compounds read low 0.988 | S. cerevisiae deletion strains, locus YNL233W, strain BNI4, active compounds read low 1 | S. cerevisiae deletion strains, locus YNL248C, strain rpa49, active compounds read low 1.05 | S. cerevisiae deletion strains, locus YNL250W, strain rad50, active compounds read low 0.985 | S. cerevisiae deletion strains, locus YNL271C, strain bni1, active compounds read low 0.992 | S. cerevisiae deletion strains, locus YNL298W, strain CLA4, active compounds read low 0.997 | S. cerevisiae deletion strains, locus YNL307C, strain MCK1, active compounds read low 0.986 | S. cerevisiae deletion strains, locus YNL322C, strain KRE1 (second series), active compounds read low 1.04 | S. cerevisiae deletion strains, locus YNR049C, strain mso1, active compounds read low 1.01 | S. cerevisiae deletion strains, locus YNR052C, strain pop2, active compounds read low 0.993 | S. cerevisiae deletion strains, locus YOL006C, strain TOP1, active compounds read low 1.04 | S. cerevisiae deletion strains, locus YOL012C, strain htz1 0.809 | S. cerevisiae deletion strains, locus YOL147C, strain pex11, active compounds read low 0.988 | S. cerevisiae deletion strains, locus YOR001W, strain rrp6, active compounds read low 0.991 | S. cerevisiae deletion strains, locus YOR061W, strain CKA2, active compounds read low 1 | S. cerevisiae deletion strains, locus YOR069W, strain VPS5, active compounds read low 0.986 | S. cerevisiae deletion strains, locus YOR070C, strain gyp1, active compounds read low 1.02 | S. cerevisiae deletion strains, locus YOR080W, strain dia2, active compounds read low 1.03 | S. cerevisiae deletion strains, locus YOR083W, strain WHI5 (second series), active compounds read low 0.991 | S. cerevisiae deletion strains, locus YOR083W, strain WHI5, active compounds read low 0.998 | S. cerevisiae deletion strains, locus YOR106W, strain vam3, active compounds read low 1.04 | S. cerevisiae deletion strains, locus YOR136W, strain idh2, active compounds read low 1 | S. cerevisiae deletion strains, locus YOR144C, strain elg1, active compounds read low 1 | S. cerevisiae deletion strains, locus YOR184W, strain ser1, active compounds read low 1 | S. cerevisiae deletion strains, locus YOR231W, strain MKK1, active compounds read low 1 | S. cerevisiae deletion strains, locus YOR265W, strain rbl2, active compounds read low 1.02 | S. cerevisiae deletion strains, locus YOR270C, strain vph1, active compounds read low 1.08 | S. cerevisiae deletion strains, locus YOR290C, strain snf2, active compounds read low 1.04 | S. cerevisiae deletion strains, locus YOR316C, strain cot1, active compounds read low 0.988 | S. cerevisiae deletion strains, locus YPL051W, strain arl3, active compounds read low 1.04 | S. cerevisiae deletion strains, locus YPL078C, strain atp4, active compounds read low 1.04 | S. cerevisiae deletion strains, locus YPL106C, strain sse1, active compounds read low 1.04 | S. cerevisiae deletion strains, locus YPL240C, strain hsp82, active compounds read low 1.01 | S. cerevisiae deletion strains, locus YPL241C, strain CIN2, active compounds read low 0.995 and 0.99 | S. cerevisiae deletion strains, locus YPL256C, strain CLN2, active compounds read low 1.05 | S. cerevisiae deletion strains, locus YPR119W, strain clb2, active compounds read low 0.988 | S. cerevisiae deletion strains, locus YPR141C, strain kar3, active compounds read low 0.981 | S. cerevisiae deletion strains, locus YPR163C, strain tif3, active compounds read low 0.988 | S. cerevisiae deletion strains, locus YPR167C, strain met16, active compounds read low 0.983 | S. cerevisiae deletion strains, strain wtn01, active compounds read low 0.984 | S. cerevisiae strains, strain wild type, active compounds read low 0.992
